The campaign covered roughly 360,000 compounds. About 5,000 (1.4%) were called active. What follows is part of a selection rich in actives, with near analogues and random picks from the rest. Unmarked numbers belong to inactive results.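 The calls were made as follows: active = inhibition of 50% or more, scaled per plate between neutral and stimulator controls; inactive = the rest.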
experiment: mitochondrial permeability transition pore inhibitors, primary screen, biochemical, isolated mouse mitochondria, absorbance (AID 602449); conditions: Ca2+ swelling absorbance, 30 min, at 10 µM, stronger effect = higher value;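 also: 0% = DMSO wells given calcium and 100% = 1 mM EGTA wells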

| Compound | inhibition |
| --- | --- |
| c1ccc(C2NCc3ccccc3-n3cccc32)cc1 (stereo not given) | 0.4% |
| CCOc1cccc(=NC2CCCCC2)c2c(C)[nH]c(C)c12 | 62.7% (active) |
| Cc1ccc(C2CN(C)CC2C(=O)c2ccc(F)cc2)cc1 (stereo not given) | -0.4% |
| CC(=CCOc1ccc2ccc(=O)oc2c1)C1=CC(=O)C(C)(C)O1 | 1.5% |
| O=C(Nc1cccc2ccccc12)N1CCC2(CC1)OCCO2 | 0.6% |
| CCN(CC)CCOC(=O)c1cc2cc(COC)ccc2o1 | -3.6% |
| CCC(=NCCCO)c1c(O)n(-c2ccc(OC)cc2)c(=O)[nH]c1=O | 2.3% |
| CC(Cc1ccccc1)NCCC(c1ccccc1)c1ccccc1 (stereo not given) | 104% (active) |
| Cc1cccc(-n2c(O)c(C=NC34CN5CN(CN(C5)C3)C4)c(=O)[nH]c2=O)c1 | 2.5% |
| CCCCC(=O)N/N=C/c1c(O)n(CC)c(=S)n(CC)c1=O | 58% (active) |
| C=CCn1c(O)c(/C=N/N2CCOCC2)c(=O)[nH]c1=S | -1.7% |
| CSc1ccc(C(=O)C2CCCN(Cc3ccn[nH]3)C2)cc1 (stereo not given) | 1.7% |
| O=C(CN1CCCCC1)Nc1ccc(Br)cc1C(=O)c1ccccc1Cl | 1.1% |
| COc1ccc2c(c1)[C@]13CCCCC1C(C2)N(C)CC3 (stereo not given in full) | -3% |
| Cc1ccnc(-n2c(C)cc(/C=C3\C(=O)NC(=S)N(C)C3=O)c2C)c1 | 6.4% |
| Cn1c(O)c(C=Nc2ccc3c(c2)CCC3)c(=O)n(C)c1=O | -1.3% |
| CCCCCCCCCCCCn1ccc(=N)cc1 | 68.6% (active) |
| O=C(NCC1=C(c2ccc3ccccc3c2)C[C@@H]2CC[C@H]1N2Cc1ccco1)c1cccs1 | -1.7% |

| Compound | inhibition |
| --- | --- |
| O=Cc1cn(Cc2ccc(F)cc2Cl)c2ccccc12 | 60.7% (active) |
| Cn1c(O)c(C=NCCCC(=O)O)c(=O)n(C)c1=O | 1.1% |
| O=c1c2ccccc2nc(-c2ccc(Cl)cc2Cl)n1-c1ccncc1 | 0.3% |
| C[C@H]1CN([C@@H](C)CO)C(=O)CCCn2nncc2CO[C@H]1CN(C)C(=O)Oc1ccccc1 | 0.9% |
| CCCCC(=O)N/N=C/c1c(O)n(CCC2=CCCCC2)c(=O)[nH]c1=O | -4.5% |
| CCN(CC)C(=O)c1ccc(NC(=O)c2sccc2-c2ccccc2)cc1 | 0.3% |
| O=C1C2CCN(CC2)C1(CO)CO | -0.5% |
| COc1c(O)ccc2c1-c1c3c(cc4c1C(C2)N(C)CC4)OCO3 (stereo not given) | -0.5% |
| CC(=O)NCC1=C(c2ccc3ccccc3c2)C[C@@H]2CC[C@H]1N2Cc1ccco1 | -0.6% |
| COc1ccc(C2NCc3ccc4c(c3-n3cccc32)OCO4)cc1OC (stereo not given) | 68% (active) |
| Cc1ccsc1C(=O)C1CCCN(Cc2ccc(O)cc2)C1 (stereo not given) | 0.1% |
| O=C1/C(=C\c2ccc3c(c2)OCO3)N2CCC1CC2 | -0.8% |
| CCOc1ccc(C2SCC(=O)Nc3c2c(C)nn3C2CCOC(C)(C)C2)cc1 (stereo not given) | 0.4% |
| CCCCn1c(O)c(C(CC)=NCc2ccco2)c(=O)[nH]c1=O | -0.1% |
| CCCCCCN=C(CC)c1c(O)n(CCCC)c(=O)[nH]c1=O | 79.8% (active) |
| O=C(CCCn1c(=O)[nH]c2cc(Cl)ccc2c1=O)N1CCC2(CC1)OCCO2 | 1.1% |
| COc1ccc(-c2nc(CS(=O)CC(=O)N3CCC4(CC3)OCCO4)c(C)o2)cc1 (stereo not given) | 1% |

Source: PubChem BioAssay AID602449 (Sanford-Burnham Center for Chemical Genomics, 2012)
